Reference: PubChem BioAssay (NCI)
Compounds without any hit were thinned out: in the full panel of roughly 83,000, 20% have a hit.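 Negative percent growth values reflect cell death: -40 means 40% of the cells present at the start died, and -100 means all died.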 Values without a mark were called inactive. Calls of active or inactive are those of the source. Rule for the calls: active = growth percent below 10; inactive = the rest.

Experiments:
Assay in all cases: NCI-60 one-dose screen, 48 h (100 = growth as untreated, 0 = no growth, -100 = all killed)
Settings in all cases: 10 µM unless noted
[1] = tested on: SK-MEL-2 melanoma
[2] = tested on: EKVX NSCLC
[3] = tested on: SN12C renal
[4] = tested on: UO-31 renal
[5] = tested on: TK-10 renal
[6] = tested on: ACHN renal
[7] = tested on: CAKI-1 renal
[8] = tested on: A498 renal
[9] = tested on: CCRF-CEM leukemia
[10] = tested on: MOLT-4 leukemia
[11] = tested on: RPMI-8226 leukemia
[12] = tested on: OVCAR-8 ovarian
[13] = tested on: OVCAR-5 ovarian
[14] = tested on: OVCAR-4 ovarian
[15] = tested on: SK-OV-3 ovarian
[16] = tested on: IGROV1 ovarian
[17] = tested on: OVCAR-3 ovarian
[18] = tested on: HS 578T breast
[19] = tested on: NCI/ADR-RES ovarian
[20] = tested on: SR leukemia

Compound	growth [1]	growth [2]	growth [3]	growth [4]	growth [5]	growth [6]	growth [7]	growth [8]	growth [9]	growth [10]	growth [11]	growth [12]	growth [13]	growth [14]	growth [15]	growth [16]	growth [17]	growth [18]	growth [19]	growth [20]
C#CCn1cccc1CNc1ccc(OC)cc1	-14.1% (active)	-83% (active)	-84.3% (active)	-95.4% (active)	-77.7% (active)	-95% (active)	-87.6% (active)	53.8%	-43.6% (active)	-29.5% (active)	-58.8% (active)	-28% (active)	-89.5% (active)	-63.8% (active)	-63.5% (active)	-68.5% (active)	-84.7% (active)	-40% (active)	-53.1% (active)	
O=C(O)c1cn(C2CC2)c2cc(N3CCN(C(=O)CN4C(=O)CSC4=O)CC3)c(F)cc2c1=O	113%	74.4%	91.7%	56.4%	73.5%	93.7%	76.2%	101%		109%	126%	105%	99%	86.4%	113%	82.6%	108%	97.7%	108%	99.3%
COc1cc(-c2nn(C(C)(C)C)cc2-c2ccnc(NCCCNS(=O)(=O)c3cccc(F)c3)n2)ccc1Cl	85.8%	40.6%	58.6%	42.9%	68.2%	83.4%	25.7%	34.4%		44%	51.8%	89.3%	80.5%	45.8%	102%	48.9%	85%	80.3%	74.5%	50.6%
O=C1[C@@H]2Cc3c([nH]c4ccccc34)[C@H](c3c(Cl)cccc3Cl)N2C(=O)CN1C1CCN(CC2CCCCC2)CC1	105%	90.7%	61.4%	69.7%	139%	51.3%	76.7%	87.1%		19.5%	38.4%	88.1%	93.4%	90.2%	123%	58.4%	20.3%	18.7%	74.9%	-0.527% (active)
C=CCn1c(SCC(=O)Nc2ccc(C(=O)/C=C/c3cccc([N+](=O)[O-])c3)cc2)nnc1-c1c[nH]c2ccccc12	93.9%	89.1%	85.2%	67.8%	102%	91.1%	87.1%	87.4%			11.9%	90.4%	96.8%		106%	82.7%	99.8%	102%	101%	
O=C(CSc1nc2ccccc2c(=O)n1-c1ccccc1)Nc1cccc(C(=O)/C=C/c2ccccc2)c1	100%	96.7%	98.4%	76%	107%	102%	86%	98%		88.6%	6.02% (active)	84%	96.6%	94%	103%	95.4%		92.5%	96.8%	77.5%
CCCn1cnc2c(c1=N)C(c1ccc(F)cc1)c1sc3c(C)cccc3c1O2 (stereo unspecified)	52.8%	37.1%	61.9%	32.8%	70.9%	35.5%	28.6%	-19.9% (active)		40%	-13.5% (active)	40.2%	42.4%	35.8%	41.1%	25.2%	-12.6% (active)	13.7%	-11.8% (active)	8.4% (active)
N/C(=N\C(N)=N\c1nc2ccccc2s1)c1ccc2ccccc2c1	97.7%	47.9%	75.3%	23.4%	126%	78.4%	36.4%	96.9%		60.6%	76.7%	84.8%	102%	85%	116%	55.3%	109%	90.9%	30.3%	-17.6% (active)
Cc1cccc2c3c(sc12)C(c1ccc(Cl)cc1)c1c(nc(CC(=O)Nc2ccccc2)[nH]c1=O)O3 (stereo unspecified)	68.4%	63.7%	71.9%	50.9%	132%	47.3%	41.1%	41.5%		83.4%	73.9%	85.6%	81.6%	90.3%	73.3%	21%	30.5%	60.1%	26.7%	58.1%
COc1ccc(-c2nc3ccc(-c4nnc(SCC(=O)Nc5ccc(C(=O)/C=C/c6ccc(Cl)cc6)cc5)o4)cc3[nH]2)cc1	111%	99.7%	88.3%	85.3%	120%	97.7%	97.2%	84.3%		88.3%	79.9%	105%	99.4%		112%	87.2%	113%	90.6%	107%	68.2%
Cc1c(F)cc(C(N)=O)cc1NCC(=O)Nc1ccc([N+](=O)[O-])cc1	96.3%	61.4%	73.2%	56.7%	62.6%	92.9%	62.3%	22.9%		105%	110%	99.8%	89.5%	67.8%	106%	80.1%	96.7%	88.4%	96.6%	
Oc1[nH]c2ccccc2c1Nn1c(N=N/C=c2/ccc3c(c2)C=NN=3)n[nH]c1=S	104%	64.2%	93.9%	74.8%	165%	96.8%	82.8%	82.9%		103%	91%	105%	109%	84.6%	106%	74.6%	96.8%	103%	112%	
